# Test results from the supplement of paper PMC8728848.
# Many of the other results were omitted from the sample, so the strongest signals are more common in it than they were.
# Key:
# Experiment in all cases: glycan array binding signal (z-score within array); higher = stronger binding
# Conditions in all cases: glycan notation: IUPAC condensed, linker removed
# Fuc(a1-2)Gal(b1-3)GlcNAc = biological target: Fuc(a1-2)Gal(b1-3)GlcNAc
# Outline: (§1)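 The binding signal is a Z-score computed within each array and averaged over linkers. Arrays of the same protein sequence at different concentrations or buffers were also averaged together. Data originate from 3228 arrays in the Consortium for Functional Glycomics database, kept only where the protein sequence was available.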
# [1] = biological target: Fuc(a1-2)Gal(b1-3)GlcNAc6S
# Outline: as §1
# [2] = biological target: Fuc(a1-2)Gal(b1-3)[Fuc(a1-4)]GlcNAc
# Outline: as §1
# [3] = biological target: Fuc(a1-2)Gal6S(b1-3)GlcNAc
# Outline: as §1
# [4] = biological target: Fuc(a1-2)Gal6S(b1-3)GlcNAc6S
# Outline: as §1
# [5] = biological target: Fuc(a1-2)[GalNAc(a1-3)]Gal(b1-3)GlcNAc(b1-3)GalNAc
# Outline: as §1
# [6] = biological target: Fuc(a1-3)[Gal(b1-4)]GlcNAc6S
# Outline: as §1
# [7] = biological target: Fuc(a1-3)[Gal3S(b1-4)]Glc
# Outline: as §1
# [8] = biological target: Fuc(a1-3)[Gal3S(b1-4)]GlcNAc
# Outline: as §1
# Gal(a1-3)Gal = biological target: Gal(a1-3)Gal
# Outline: as §1
# [9] = biological target: Gal(a1-3)Gal(b1-3)GlcNAc(b1-2)Man
# Outline: as §1
# Gal(b1-2)Gal = biological target: Gal(b1-2)Gal
# Outline: as §1
# [10] = biological target: Gal(b1-3)GlcNAc(a1-3)Gal(b1-4)GlcNAc
# Outline: as §1
# [11] = biological target: Gal(b1-3)GlcNAc(b1-2)[Gal(b1-3)GlcNAc(b1-6)]Man(a1-6)[Gal(b1-3)GlcNAc(b1-2)Man(a1-3)]Man(b1-4)GlcNAc(b1-4)GlcNAc
# Outline: as §1
# [12] = biological target: Gal(b1-3)GlcNAc(b1-3)Gal(b1-4)Glc
# Outline: as §1
# [13] = biological target: Gal(b1-3)GlcNAc(b1-3)Gal(b1-4)GlcNAc(b1-2)[Gal(b1-3)GlcNAc(b1-3)Gal(b1-4)GlcNAc(b1-6)]Man(a1-6)[Gal(b1-3)GlcNAc(b1-3)Gal(b1-4)GlcNAc(b1-2)Man(a1-3)]Man(b1-4)GlcNAc(b1-4)[Fuc(a1-6)]GlcNAc
# Outline: as §1
# [14] = biological target: Gal(b1-4)GlcNAc(b1-2)Man(a1-3)[Gal(b1-4)GlcNAc(b1-2)Man(a1-6)][GlcNAc(b1-4)]Man(b1-4)GlcNAc(b1-4)[Fuc(a1-6)]GlcNAc
# Outline: as §1
# [15] = biological target: Gal(b1-4)GlcNAc(b1-3)Gal(b1-4)GlcNAc(b1-3)Gal(b1-4)GlcNAc
# Outline: as §1
# [16] = biological target: Gal(b1-4)GlcNAc(b1-3)Gal(b1-4)GlcNAc(b1-3)Gal(b1-4)GlcNAc(b1-3)Gal(b1-4)GlcNAc(b1-3)Gal(b1-4)GlcNAc(b1-2)Man(a1-3)[Gal(b1-4)GlcNAc(b1-3)Gal(b1-4)GlcNAc(b1-3)Gal(b1-4)GlcNAc(b1-3)Gal(b1-4)GlcNAc(b1-3)Gal(b1-4)GlcNAc(b1-2)Man(a1-6)]Man(b1-4)GlcNAc(b1-4)GlcNAc
# Outline: as §1
# [17] = biological target: Gal(b1-4)GlcNAc(b1-6)Gal(b1-4)GlcNAc
# Outline: as §1
# Gal6S(b1-3)GlcNAc = biological target: Gal6S(b1-3)GlcNAc
# Outline: as §1
# GalNAc(b1-4)GlcNAc = biological target: GalNAc(b1-4)GlcNAc
# Outline: as §1
# [18] = biological target: GalNAc(b1-4)GlcNAc(b1-2)Man
# Outline: as §1
# [19] = biological target: GalNAc(b1-4)GlcNAc(b1-3)GalNAc(b1-4)GlcNAc
# Outline: as §1
# GalNAc4S6S(b1-4)GlcNAc = biological target: GalNAc4S6S(b1-4)GlcNAc
# Outline: as §1
# [20] = biological target: Glc(a1-4)Glc(a1-4)Glc(a1-4)Glc
# Outline: as §1
# [21] = biological target: Glc(a1-6)Glc(a1-6)Glc(a1-6)Glc
# Outline: as §1
# Glc(b1-6)Glc = biological target: Glc(b1-6)Glc
# Outline: as §1
# [22] = biological target: GlcNAc(a1-4)Gal(b1-4)GalNAc
# Outline: as §1
# [23] = biological target: GlcNAc(a1-4)Gal(b1-4)GlcNAc
# Outline: as §1
binder,measurement,setting,value
"Pa IMPa (Pseudomonas aeruginosa), Q9I5W4 (protein) MSLSTTAFPSLQGENMSRSPIPRHRALLAGFCLAGALSAQAATQEEILDAALVSGDSSQLTDSHLVALRLQQQVERIRQTRTQLLDGLYQNLSQAYDPGAASMWVLPANPDNTLPFLIGDKGRVLASLSLEAGGRGLAYGTNVLTQLSGTNAAHAPLLKRAVQWLVNGDPGAATAKDFKVSVVGVDKTAALNGLKSAGLQPADAACNALTDASCASTSKLLVLGNGASAASLSATVRARLQAGLPILFVHTNGWNQSSTGQQILAGLGLQEGPYGGNYWDKDRVPSSRTRTRSVELGGAYGQDPALVQQIVDGSWRTDYDWSKCTSYVGRTTCDDVPGLSDFSKRVDVLKGALDAYNQKAQNLFALPGTTSLRLWLLWADAVRQNIRYPMDKAADTARFQETFVADAIVGYVREAGAAQKELGSYAGQRQQSMPVSGSEETLTLTLPSAQGFTAIGRMAAPGKRLSIRIEDAGQASLAVGLNTQRIGSTRLWNTRQYDRPRFLKSPDIKLQANQSVALVSPYGGLLQLVYSGATPGQTVTVKVTGAASQPFLDIQPGEDSSQAIADFIQALDADKADWLEIRSGSVEVHAKVEKVRGSIDKDYGGDVQRFIRELNEVFIDDAYTLAGFAIPNQAKTPAIQQECAARGWDCDSETLHKLPGTQHINVDQYAQCGGGCSGNPYDQTWGLNPRGWGESHELGHNLQVNRLKVYGGRSGEISNQIFPLHKDWRVLREFGQNLDDTRVNYRNAYNLIVAGRAEADPLAGVYKRLWEDPGTYALNGERMAFYTQWVHYWADLKNDPLQGWDIWTLLYLHQRQVDKSDWDANKAALGYGTYAQRPGNSGDASSTDGNDNLLLGLSWLTQRDQRPTFALWGIRTSAAAQAQVAAYGFAEQPAFFYANNRTNEYSTVKLLDMSQGSPAWPFP",glycan array binding signal (z-score),Fuc(a1-2)Gal(b1-3)GlcNAc,-0.318
same,glycan array binding signal (z-score),[1],-0.327
same,glycan array binding signal (z-score),[2],-0.558
same,glycan array binding signal (z-score),[3],0.048
same,glycan array binding signal (z-score),[4],2.91
same,glycan array binding signal (z-score),[5],-0.411
same,glycan array binding signal (z-score),[6],-0.132
same,glycan array binding signal (z-score),[7],-0.077
same,glycan array binding signal (z-score),[8],-0.278
same,glycan array binding signal (z-score),Gal(a1-3)Gal,0.105
same,glycan array binding signal (z-score),[9],-0.472
same,glycan array binding signal (z-score),Gal(b1-2)Gal,0.524
same,glycan array binding signal (z-score),[10],1.27
same,glycan array binding signal (z-score),[11],-0.438
same,glycan array binding signal (z-score),[12],0.215
same,glycan array binding signal (z-score),[13],0.004
same,glycan array binding signal (z-score),[14],-0.448
same,glycan array binding signal (z-score),[15],-0.198
same,glycan array binding signal (z-score),[16],10.7
same,glycan array binding signal (z-score),[17],-0.112
same,glycan array binding signal (z-score),Gal6S(b1-3)GlcNAc,1.34
same,glycan array binding signal (z-score),GalNAc(b1-4)GlcNAc,-0.367
same,glycan array binding signal (z-score),[18],0.357
same,glycan array binding signal (z-score),[19],-0.197
same,glycan array binding signal (z-score),GalNAc4S6S(b1-4)GlcNAc,1.48
same,glycan array binding signal (z-score),[20],0.634
same,glycan array binding signal (z-score),[21],0.853
same,glycan array binding signal (z-score),Glc(b1-6)Glc,-0.442
same,glycan array binding signal (z-score),[22],0.088
same,glycan array binding signal (z-score),[23],3.49
